HCMV antiviral: qHTS Assay for inhibitors of the human cytomegalovirus (HCMV). HFF cells, HCMV-luciferase reporter, 72 h; hits give low values. activity change, negative = inhibition, % at 57.5 µM. 410,000 tested, 4.5% active. AID 1259415, 2018; in the data active = activity change below about -60%; inconclusive = no clear call, values can overlap the other calls; inactive = above about -39%
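Two compound doses tested in HFFs infected with HCMV-luciferase, MOI 1 PFU/cell, 72 h at 37C. Lysate luminescence read with OneGlo; data normalized against buffer-only and 10uM Salinomycin inhibitor controls.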
FMDV antiviral: High Throughput Screening for Foot and Mouth Disease Virus Antivirals; 410,000 tested, 1.2% active; Potency, µM (top dose mostly 57.9 µM), inactives show at the highest dose activity change, negative = inhibition, usual class: inhibitors; FMDV antiviral cell-based qHTS; calls by dose curve; tested in HEK293T cells; also: read-out not given here; potency is read from the fitted curve at half-maximal effect; nearly all actives have a fitted effect of over 45% in size
VACV mCherry inh: qHTS for Stage-Specific Inhibitors of Vaccinia Orthopoxvirus: mCherry Reporter Primary qHTS. Vaccinia virus mCherry reporter infection, fluorescence. Potency, µM (titrated, usually from 36.5 µM), inactives show at the top dose activity change, negative = inhibition, most hits filed as inhibitors. 310,000 tested, 0.63% active; calls by dose curve; tested in A549 cells; also: potency is read from the fitted curve at half-maximal effect; nearly all actives have a fitted effect of over 35% in size
HCV inhibitor: qHTS Assay for Inhibitors of Hepatitis C Virus (HCV). 340,000 tested, 3.4% active. Potency, µM (highest dose often 41.8 µM), inactives show at the highest dose activity change, negative = inhibition, most hits filed as inhibitors. Huh7.5.1 HCVcc-Cre infection, luciferase reporter, 44 h; active = well fitted inhibition curve with a large enough effect; inconclusive = small, poorly fitted or top-dose-only effect, or another doubt; inactive = no such curve, though single readings can be large or run the other way; also: potency is read from the fitted curve at half-maximal effect
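Seed cells (1,000/well) for 4 h; treat with compound and infect with HCVcc-Cre, moi about 0.5. Incubate 44 h, then detect luciferase activity.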
VACV Venus inh: qHTS for Stage-Specific Inhibitors of Vaccinia Orthopoxvirus: Venus Reporter Primary qHTS; AID 720580, 2013; Vaccinia virus Venus reporter expression, fluorescence; Potency, µM (top dose mostly 36.5 µM), for the others: top-dose activity change, negative = inhibition, most hits filed as inhibitors; 330,000 tested, 0.46% active; calls by dose curve; tested in A549 cells; also: potency is read from the fitted curve at half-maximal effect; nearly all actives have a fitted effect of over 30% in size
Active calls of the source: *; i = inactive; ? = inconclusive; . = no result given; + = active, no number; ! = not active in a repeat; [ ] = remark or other dose. This is a sample that favours compounds with a hit; in the whole collection about 7.3% have one here. % is scaled to controls: 0 for no effect and ±100 for the full control effect.

SMILES	HCMV antiviral	FMDV antiviral	VACV mCherry inh	HCV inhibitor	VACV Venus inh
Cc1cccc(N2CCN(C(=O)c3ccc(NS(=O)(=O)c4ccc5[nH]c(=O)[nH]c5c4)cc3)CC2)c1C	-67*	12%	-3%	-16%	-20%
CN1CCC(OC(c2ccccc2)c2ccccc2)CC1	17	0%	i	-27%	-9%
Cc1ccc2c(C)c(C(=O)Nc3nnc(C)s3)oc2c1	-99*	30%	-6%	3%	2%
COc1cc(OC)c2c(c1)C(=O)OC2c1cc(OC)c(OC)cc1C (stereo unspecified)	.	.	-18%	.	-13%
COc1ccc(CCNC(=O)C2CCCN(c3ncccn3)C2)cc1 (stereo unspecified)	-69*	31%	-2%	2%	-3%
C(=Nc1ccc2ccccc2n1)c1cccnc1	.	.	29%	.	-12%
O=C(CCCSc1nc2ccccc2[nH]1)N1CCN(c2ccc([N+](=O)[O-])cc2)CC1	-27	18µM*	i	1%	-20%
COc1ccc(C(=O)OCC(=O)NC(=O)NC2CCCC2)c(O)c1	55	-9%	-14%	13%	-15%
CCC(CO)Oc1cc(NCc2ccc(C)cc2)c2ncn(C(C)C)c2c1 (stereo unspecified)	7	-2%	-24%	?	-23%
Cc1ccc(-n2c(-c3ccco3)nc3c(cnn3-c3ccccc3C)c2=O)cc1	-61*!	?	-8%	9%	-9%
Cc1cc(/C=C/c2c(C)cnc3ccccc23)ccc1N(C)C	.	.	-21%	.	-20%
COc1ccc(CCNC(=O)c2ccc(Nc3nc4ccccc4n4nnnc34)cc2)cc1OC	-114*	?	-29%	.	-21%
CCC(=O)N1CCc2cc(Br)cc(S(=O)(=O)CCC(=O)N3CCN(c4ccc(OC)cc4)CC3)c21	8	5%	1%	.	-10%
COc1cccc(CNC(=O)C(NS(=O)(=O)c2ccc3c(c2)CCN3C(C)=O)C(C)C)c1 (stereo unspecified)	+!	9%	-9%	0%	-18%
O=C(Nc1nc2c(F)cc(F)cc2s1)c1ccccn1	-99*	-68%	?	10µM*	?
Cc1sc2ncnc(NCc3ccccc3)c2c1C	?	28µM*	.	5.6µM*	?
O=C(CSc1nc2c([nH]c3ccccc32)c(=O)n1-c1ccccc1)N1CCc2ccccc21	1	-7%	-5%	.	-7%
Cc1cc(C)cc(NS(=O)(=O)c2c(C)nc3scc(C)n3c2=O)c1	-6	48%	-19%	.	-8%
COc1ccc(C(=O)/C=C/C(=O)N(CC(=O)NC2CCCCC2)Cc2cccs2)c(O)c1	-100*	6.3µM*	.	-16%	.
CC(=O)c1ccc(N2CCN(C(=S)Nc3ccc(Oc4ccccc4)cc3)CC2)cc1	-63*	0%	?	4.5µM*	-24%
CCc1ccc(NC(=O)Cn2ccn(-c3ccc(C)c(C)c3)c(=O)c2=O)cc1	45	37%	0%	.	4%
Cc1ccc(S(=O)c2ccc(NC(=O)C3CC3)cc2C#N)cc1 (stereo unspecified)	-66*	?	i	?	-9%
Cc1ccc(N(CC(=O)NC2CCCC2)C(=O)c2ccc(C)s2)cc1	-5	1%	.	11µM*	.
CC(NCC(O)COc1ccc2ccccc2c1)c1ccccc1 (stereo unspecified)	-84*	-20%	?	6.3µM*	-14%
O=C(c1cc(COc2ccc(-n3cncn3)cc2)on1)N1CCCC1	31	-11%	.	-17%	.
SMILES	HCMV antiviral	FMDV antiviral	VACV mCherry inh	HCV inhibitor	VACV Venus inh
Cc1cc(C)n(-c2nc(Nc3ccccc3)nc(-n3nc(C)cc3C)n2)n1	-4	.	-17%	-9%	4%
O=C(c1ccc2c(c1)OCCO2)N1CCN(c2nc(-c3cccs3)nc3ccccc23)CC1	.	.	-6%	.	-18%
CC1=NN(c2ccccc2)C(=O)/C1=C\c1cc(C)n(-c2ccccc2)c1C	?	16%	-14%	?	-1%
COc1ccc(CN2CCN(C(=O)CCC(=O)Nc3nnc(C(F)(F)F)s3)CC2)cc1F	-34	-27%	-12%[7.34 µM]	-15%	8%[7.34 µM]
Oc1ccc(N=Nc2ccccc2C(F)(F)F)c2cccnc12	-97*	-7%	?	3.2µM*	?
CC(=O)NC(c1ccco1)c1cc(F)c2cccnc2c1O (stereo unspecified)	-67*	-23%	.	.	.
